An excerpt weighted towards active compounds, which were near 0.77% of everything screened.
LmPK inh: inhibitors of Leishmania mexicana pyruvate kinase | Q27686 | purified LmPK, Kinase-Glo ATP luminescence, 1 h | Potency, µM (doses to about 57.5 µM), inactives show at the top dose activity change, negative = inhibition, most hits filed as inhibitors | hit rate 0.37% among 290,000 | AID 1721; active means well fitted curve in the direction sought with a large enough effect; inconclusive means small, poorly fitted or top-dose-only effect, or another doubt; inactive means no such curve, though single readings can be large; an effect the other way counts as inactive or inconclusive; further: potency means the concentration at half of the fitted maximal effect; on the % scale 0 is the no-effect control and ±100 the full control effect
Target sequence (Q27686 whole entry, looked up): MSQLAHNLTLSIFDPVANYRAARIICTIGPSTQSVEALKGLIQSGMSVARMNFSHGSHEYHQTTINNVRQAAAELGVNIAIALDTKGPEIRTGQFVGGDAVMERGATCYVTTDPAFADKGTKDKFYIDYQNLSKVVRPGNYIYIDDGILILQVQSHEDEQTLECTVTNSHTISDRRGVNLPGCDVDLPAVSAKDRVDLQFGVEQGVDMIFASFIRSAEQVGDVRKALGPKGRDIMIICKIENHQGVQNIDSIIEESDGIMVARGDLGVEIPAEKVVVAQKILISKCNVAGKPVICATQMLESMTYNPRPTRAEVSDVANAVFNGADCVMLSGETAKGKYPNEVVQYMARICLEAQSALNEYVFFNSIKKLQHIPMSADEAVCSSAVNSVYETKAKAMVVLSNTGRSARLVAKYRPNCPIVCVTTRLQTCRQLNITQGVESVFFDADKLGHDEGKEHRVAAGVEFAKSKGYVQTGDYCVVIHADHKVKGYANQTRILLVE
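Purified LmPK (0.1 nM) with 0.5 mM PEP and 0.1 mM ADP in imidazole buffer pH 7.2 with MgCl2/KCl, 1 h at room temperature. ATP formed was read by luciferase luminescence and normalized to no-enzyme and uninhibited controls.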
NS1 function inh: inhibitors of influenza NS1 protein function. Potency, µM (highest dose often 46.1 µM), for inactives: top-dose activity, positive = more growth. hit rate 0.4% among 270,000. AID 2326; further: potency means the concentration at half of the fitted maximal effect; actives are rising curves; nearly all actives have a fitted effect of over 50% in size
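OD600 was taken as the measure of yeast growth restored by compound in an NS1-expressing S. cerevisiae strain. Cells had been washed out of glucose medium and diluted 1:100 into galactose -URA medium, pH 6.0.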
RE007 growth inh: less growth of the S. pombe RE007 Vpr strain | hit rate 0.21% among 360,000 | Potency, µM (top dose mostly 92.2 µM), inactives show at the highest dose activity change, negative = less growth, usual class: inhibitors | AID 651644 | S. pombe RE007 Vpr strain, BacTiter-Glo ATP luminescence, 24 h; active means well fitted falling curve with a large enough effect; inconclusive means small, poorly fitted or top-dose-only effect; inactive means no such curve, though single readings can be large or run the other way; further: potency means the concentration at half of the fitted maximal effect; on the % scale 0 is the no-effect control and ±100 the full control effect; nearly all actives have a fitted effect of over 50% in size
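Fission yeast RE007 carrying one integrated HIV-1 vpr copy, seeded at OD 0.01 in PMG+AL medium with 23 nL pinned compound. Grown 24 h at 30 degrees; viability read by BacTiter-Glo luminescence after 5 min.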
Tb PYK inh: T. brucei pyruvate kinase inhibition | Q57TT1 | TbPYK enzyme, Kinase-Glo Plus ATP luminescence, 45 min | Potency, µM (series often up to 76.8 µM), for inactives: at the top dose activity, negative = inhibition, most hits filed as inhibitors | hit rate 0.12% among 410,000 | AID 624173; active means well fitted curve in the direction sought with a large enough effect; inconclusive means small, poorly fitted or top-dose-only effect, or another doubt; inactive means no such curve, though single readings can be large; an effect the other way counts as inactive or inconclusive; further: potency means the concentration at half of the fitted maximal effect; on the % scale 0 is the no-effect control and ±100 the full control effect; nearly all actives have a fitted effect of over 50% in size
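T. brucei PYK with substrate was exposed to pin-transferred compounds across a concentration series, then started with 130 uM ADP (final). After 45 min at room temperature, Kinase-Glo Plus luminescence was read, normalized and curve-fitted.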
NS1 inh valid: influenza NS1 function inhibition validation; influenza NS1 function cell assay, 15-point titration; 1,400 tested, under 10 active; activity change, negative = inhibition, % at 32.9 µM; shares compounds with NS1 function inh; AID 492980; further: 0% is about no effect
Flu PR8 replic: influenza NS1 inhibitors: inhibition of influenza A/PR/8/34 replication. virus titer (log TCID50), log10 TCID50 at 5 µM. shares compounds with NS1 function inh. AID 504647. hit rate 30% among 95. MDCK infected influenza A/PR/8/34, virus titer TCID50; active compounds read low; call rule not given here
Starred values were filed as active, the others as inactive; ? = inconclusive; · = not tested or not shown; [ ] = dose if it differs, or a comment. Unless noted, the call rests on the fitted dose curve.

SMILES	LmPK inh	NS1 function inh	RE007 growth inh	Tb PYK inh	NS1 inh valid	others
O=C(N/N=C\c1c(O)ccc2ccccc12)c1ccc(Cn2cccn2)o1	0%	?	1%	-7%	-5
CC(C)(C)C(=O)CSc1nc2ccsc2c(=O)n1Cc1ccccc1Cl	·	·	·	-4%	·
COc1ccc2c(c1)nc(NCCO)n2C	2%	3.5µM*	13%	-7%	-2
CC1(C)CC2CC(C)(CN2S(=O)(=O)c2ccc(C(=O)Nc3cccc(S(=O)(=O)N4CCOCC4)c3)cc2)C1 (stereo unspecified)	10%	13µM*	-4%	5%	14
Cn1cc([N+](=O)[O-])c(C(=O)N2CCCCCC2)n1	-8%	18%	5%	-7%	·
C=CCNC(=O)C1CC(=O)N(c2ccc(OCC(=O)Nc3ccc(C)cc3)cc2)C1 (stereo unspecified)	-4%	4%	1%	-3%	·
CCCC12C(=O)C(C)(C(c3ccccc3)=C1c1ccccc1)C1C(=O)N(c3ccc(C)cc3)C(=O)C12 (stereo unspecified)	3%	10µM*	3%	-11%	-26	Flu PR8 replic=6.5*
O=C(N/N=C/c1cc2c(cc1Br)OCO2)c1ccccn1	?	-7%	11%	-6%	·
COc1cccc2c(=O)c(C(=O)NCCc3ccccc3)c[nH]c12	·	·	-13%	1%	·
COC(=O)C1=C(C)NC2=C(C(=O)CCC2)C1c1cn(Cc2ccc(Cl)cc2Cl)nc1-c1ccccc1 (stereo unspecified)	1%	13µM*	-14%	1%	13
CCC1CCCN1Cn1cnc2c([nH]c3ccc(C)cc32)c1=O (stereo unspecified)	1%	?	-15%	4%	-23
Oc1ccc(Nc2nc(-c3ccc(O)cc3)cs2)cc1	1%	2.8µM*	5%	-15%	10
Nc1ccc(N2CCN(c3ncc(C(F)(F)F)cc3Cl)CC2)c(C(F)(F)F)c1	·	·	·	5%	·
CC(C)(C)OC(=O)[C@H](Cc1ccccc1)NC(=O)c1nc[nH]c1C(=O)NCC(=O)OCc1ccccc1	1%	11µM*	-1%	-1%	-23
CCCn1c(CCNc2nc(-c3ccc(Cl)c([N+](=O)[O-])c3)cs2)nc2cc(Cl)c(Cl)cc21	0%	8.9µM*	-7%	-9%	37	Flu PR8 replic=8
CCOc1cc(/C=C2\N=C(C)OC2=O)cc(Br)c1OCC(=O)OC	-1%	?	-2%	-8%	-35
Cc1cccc(C)c1-n1c(C)cc(/C=N\Nc2ccc([N+](=O)[O-])cn2)c1C	-7%	13µM*	6%	-7%	-35
COc1ccccc1NC(=O)CN1C(=O)CC(c2ccc(C)c(C)c2)=Nc2ccccc21	·	·	·	-10%	·
CC1(C)OC(=O)C(=CNCC(O)c2ccccc2)C(=O)O1 (stereo unspecified)	-1%	16µM*	-19%	5%	-3
COc1ccc(-c2cc(C(=O)Nc3nc4ccccc4s3)c3ccccc3n2)cc1OC	1%	22µM*	18%	4%	-2
O=Cc1ccc2c(c1)CCN2Cc1ccccc1	1%	-39%	?	1%	·
COc1ccc(COc2cc(-c3cccc(OC)c3)nc3ccc(NC(=O)c4ccc(N(C)C)cc4)cc23)cc1	1%	10µM*	-6%	0%	?
CCOC(=O)c1ccc(N/C(=N\S(=O)(=O)c2ccccc2C)c2ccccc2)cc1	5%	16%	22%	-8%	·
C=CCN1C(=O)CS/C1=C(\C#N)S(=O)(=O)c1ccc(C)cc1	-9%	1.6µM*	3%	-6%	34
O=C(Cn1cnc2c(oc3ccccc32)c1=O)NCCc1ccccc1	·	5µM*	2%	1%	-13
SMILES	LmPK inh	NS1 function inh	RE007 growth inh	Tb PYK inh	NS1 inh valid	others
Cc1cccc(NCCC(=O)c2ccc(Br)cc2)c1	-4%	-18%	?	-5%	·
C=C1C(=O)C=C[C@]2(C)C[C@@H]3OC(=O)[C@](C)(O)[C@H]3C[C@@H]12	-11%	?	-20%	1%	0
O=C1CC(c2nc(-c3ccc(Cl)cc3)no2)CN1c1ccc2c(c1)OCCO2 (stereo unspecified)	·	·	·	2%	·
CCCCCCN(C(=O)CCCCCN1C(=O)NC(c2ccc(-c3ccccc3)cc2)C(C(=O)OCc2ccccc2)=C1C)C(C(=O)NCCCC)c1ccc(OCC(=O)OC)c(C(=O)OC)c1 (stereo unspecified)	4%	11µM*	·	·	-25
O=C(Nc1nccs1)C1CCCN1S(=O)(=O)c1ccc(Cl)cc1 (stereo unspecified)	5%	3%	5%	-5%	·
COc1ccc(C(=O)N/C(=C\c2ccccc2)C(=O)Nc2cccc(C(=O)O)c2)cc1	0%	10µM*	2%	3%	4
COc1ccccc1N1CCN(CCCNC(=O)c2cnn(-c3ccccc3)c2C2CCN(C(=O)OC(C)(C)C)CC2)CC1	·	·	·	-8%[15.4 µM]	·
COc1cc2c(cc1/C=C/C(=O)O)OC(C)C2 (stereo unspecified)	3%	·	12%	5%	·
O=C(CSc1nnc(-c2c[nH]c3ccccc23)o1)N1c2ccccc2CCc2ccccc21	3%	4µM*	-6%	3%	?
O=C(OCn1ncc(Cl)c(Cl)c1=O)c1ccc(F)cc1	2%	-103%	·	·	·
COc1ccc(-c2cc(C(=O)Nc3cc(C)n(Cc4ccc(Cl)cc4)n3)no2)cc1OC	-1%	5µM*	-8%	4%	-1
COc1ccc(-c2cn3c(n2)sc2cc(C(=O)NCc4ccccc4)ccc23)cc1	·	·	·	0%	·
COc1ccc(NC(=O)CSc2nnc(-c3cccs3)n2-c2ccccc2)cc1	-2%	2.8µM*	14%	1%	12
O=C(NC1CCN(C(=S)NCc2ccco2)CC1)NC12CC3CC(CC(C3)C1)C2	2%	8%	7%	-5%	·
CCCCn1c(-c2cccnc2)n[nH]c1=S	-25%	4%	-4%	?	·
O=C(O[C@H]1CN2CCC1CC2)N1CCc2ccccc2[C@@H]1c1ccccc1	·	·	·	6%	·
NC(=O)[C@H]1CC2(CC(c3cccc(NC(=O)CC(c4ccccc4)c4ccccc4)c3)=NO2)CN1C(=O)CC(c1ccccc1)c1ccccc1 (stereo partly specified)	2%	7.1µM*	4%	0%	12	Flu PR8 replic=8
CN(C)CCCN=c1c2ccccc2n(C)c2[nH]c(=O)n(C)c(=O)c12	·	-5%	·	·	·
COc1cccc(N(C)C(=S)Oc2ccc3c(c2)CCCC3)n1	·	·	·	-2%	·
CCOc1ccc(CCNC(=O)COC(=O)Cc2ccc(F)cc2)cc1OCC	·	·	2%	4%	·
COc1ccc(N=C2S/C(=C\c3cc(C)n(C)c3C)C(=O)N2CC(C)C)cc1	2%	7.1µM*	12%	-9%	7

Screening data from PubChem BioAssay.
